Reference: PubChem BioAssay (NCI)
Compounds without any hit were thinned out: in the full panel of roughly 79,000, 15% have a hit. Calls of active or inactive are those of the source. Cut-off read from the data, not from the text of the source: active = growth inhibition above about 70%; inactive = the rest. Where a SMILES comes first, the peptide text is derived from it.

Legend:
[1] = NCI Yeast Anticancer Drug Screen. Data for the rad50 strain (AID 155);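 note: 0% = growth of vehicle-only cultures of the same strain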; settings: S. cerevisiae rad50 strain growth inhibition; at 50.0 µM; active compounds read high
Procedure, shortened: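 Growth of the mutant yeast was measured after compound exposure and referenced to vehicle-treated cultures.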

[2] = NCI Yeast Anticancer Drug Screen. Data for the mec2-1 strain (AID 157); settings: S. cerevisiae mec2-1 strain, at 50.0 µM, active compounds read high
Procedure, shortened: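 Mutant yeast (mec2-1) grown with compound; growth inhibition relative to vehicle control reported.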

[3] = NCI Yeast Anticancer Drug Screen. Data for the sgs1 mgt1 strain (AID 161);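 note: 0% = growth of cultures given vehicle only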; settings: S. cerevisiae sgs1 mgt1 strain, at 50.0 µM, active compounds read high
Procedure, shortened: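 Compounds are added to genetically altered yeast, and growth is compared with cultures given vehicle alone to give percent inhibition.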

[4] = NCI Yeast Anticancer Drug Screen. Data for the cln2 rad14 strain (AID 165);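 note: 0% = growth equal to vehicle treated cultures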; settings: S. cerevisiae cln2 rad14 strain, at 50.0 µM, active compounds read high
Procedure, shortened: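 Readout is yeast growth inhibition versus vehicle-treated controls, using a strain with cln2 and rad14 alterations exposed to compound.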

[5] = NCI Yeast Anticancer Drug Screen. Data for the bub3 strain (AID 167); settings: S. cerevisiae bub3 mutant strain, at 50.0 µM, active compounds read high
Procedure, shortened: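 Whole-cell yeast assay. The mutant strain was incubated with compounds, and growth inhibition was determined by comparison with vehicle-treated cells.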

[6] = NCI Yeast Anticancer Drug Screen. Data for the mlh1 rad18 strain (AID 175); settings: S. cerevisiae mlh1 rad18 strain growth inhibition; at 50.0 µM; active compounds read high
Procedure, shortened: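 Genetically defined yeast (DNA repair-deficient) exposed to compounds; growth inhibition determined relative to vehicle.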

Measured: growth inhibition

O=C(Nc1ccc(Cl)cc1)Nc1nnc2nc(CC(=O)c3ccccc3)c(=O)[nH]n12
inactive: [1] 15.7% | [2] 1.1% | [3] 11.9% | [4] -19% | [5] -21.9% | [6] 1.1%

Cc1ccccc1-c1c(N)nc(N)nc1C(=O)Nc1nccs1
inactive: [1] -26.6% | [2] -36.2% | [3] -39.6% | [4] -3.85% | [5] -28.1% | [6] -7.9%

S=C(N1CCN(c2ccc(Cl)c(Cl)c2)CC1)N1CCN(c2ccc(Cl)c(Cl)c2)CC1
inactive: [1] 7.8% | [2] 22.2% | [3] 27.9% | [4] 12% | [5] 5.55% | [6] 20.2%

N#C/C(=C\NC(=S)Nc1ccc(S(=O)(=O)Nc2nccs2)cc1)C(=O)c1ccc2ccccc2c1
inactive: [1] 7.7% | [2] 1.8% | [3] 14.3% | [4] -9.75% | [5] -8% | [6] 16.4%

CC(=O)[CH-]C(=O)Nc1ccccc1.CC(=O)[CH-]C(=O)Nc1ccccc1.CC[O-].CC[O-].[Ti+4]
inactive: [1] -16.4% | [2] 14.3% | [3] 11.3% | [4] 21% | [5] 12.8% | [6] 12.7%

COC(=O)/C=C(\C(=O)c1ccccc1)c1ccccc1
inactive: [1] 6.05% | [2] 4.25% | [3] -4.1% | [4] 8.95% | [5] 0.3% | [6] 11.9%

COC(=O)C1(Cc2ccc3c(c2)CCC3)Cc2ccccc2C1=O (stereo unspecified)
inactive: [1] 5.1% | [2] 22.4% | [3] 25.1% | [4] 21.6% | [5] 49.5% | [6] 8.8%

CCC(CCC#N)(CCC#N)C(=O)c1ccc(C)s1
inactive: [1] 1.5% | [2] -4.3% | [3] 1.3% | [4] -19.8% | [5] 0.1% | [6] 2.45%

CN1CCCC1=Nc1ccc([N+](=O)[O-])cc1
inactive: [1] 23.1% | [2] -3.55% | [3] 23% | [4] -29.3% | [5] -11.9% | [6] 25.9%

CCCCCC(O)c1ccccc1 (stereo unspecified)
inactive: [1] 22.7% | [2] -15.1% | [3] 11.2% | [4] -6.8% | [5] -7.1% | [6] 17.5%

O=C(Nc1ccccc1)Oc1ccc(C2CCCCC2)cc1
inactive: [1] 14.7% | [2] 22.1% | [3] 8.2% | [4] 0.95% | [5] 23.3% | [6] 54.6%

NC(Cc1cnc[nH]1)C(=O)NC(Cc1ccc(O)cc1)C(=O)O (stereo not drawn) (H-His-Tyr-OH; configuration not given here)
inactive: [1] 7.6% | [2] -23% | [3] 7.2% | [4] 16.6% | [5] 9.85% | [6] 22%

COc1cc2nncc(SCc3ccc(Cl)cc3)c2cc1OC
inactive: [1] -1% | [2] 4.2% | [3] -0.55% | [4] -11% | [5] 15.5% | [6] 4.05%

COCCOCCOCCC(=O)NC1CC2CCC1(C)C2(C)C (stereo unspecified)
inactive: [1] -10.5% | [2] -1.85% | [3] 8.2% | [4] -16.7% | [5] 23.7% | [6] 15.4%

O=c1c2ccccc2nc(-c2ccccc2)n1NC(=S)Nc1ccccc1
inactive: [1] -27.9% | [2] -42.6% | [3] -39.8% | [4] -13.8% | [5] -19.9% | [6] -19%

NC(=O)C12OC1(Cl)CCCC2(Cl)Cl (stereo unspecified)
inactive: [1] 1.05% | [2] -27.9% | [3] 8.5% | [4] 9.05% | [5] 18% | [6] 18.2%

COC(=O)[C@@H]1CON(Cc2ccccc2)C1CC1(C)OCCO1 (stereo partly specified)
inactive: [1] 0.85% | [2] -7.3% | [3] 23.8% | [4] 0.6% | [5] 7.35% | [6] 8.45%

COc1cc2c(cc1OC)C(c1ccc(N=Cc3ccc(N(C)C)cc3)cc1)N(C(=S)Nc1cc(Cl)ccc1Cl)CC2 (stereo unspecified)
inactive: [1] 35.5% | [2] 5.15% | [3] 40.7% | [4] 21.7% | [5] 24.1% | [6] 26.9%

COc1ccc(OC)c(NC(=O)Nc2cc(Cl)ccc2C)c1
inactive: [1] 4.25% | [2] 0.65% | [3] -2.3% | [4] -6.1% | [5] 19.2% | [6] 4.8%

O=C1CSC(c2ccc(Cl)cc2)N1c1ccc(-n2c(-c3ccccc3)nc3ccccc3c2=O)cc1 (stereo unspecified)
inactive: [1] -3.65% | [2] -12.2% | [3] 5.35% | [4] -43.4% | [5] -0.7% | [6] 14.8%

CC(C)C1C(=O)CCCC1=O
inactive: [1] -10.5% | [2] 9.6% | [3] -5.5% | [4] -12.9% | [5] -17.5% | [6] -3.35%

O=C1ON(c2ccccc2)C(c2cccc(Cl)c2)N1c1ccccc1 (stereo unspecified)
inactive: [1] 14.1% | [2] -2.85% | [3] -3.95% | [4] 3.25% | [5] 9.25% | [6] -16.1%

CCC1SCC(=O)N1c1nncs1 (stereo unspecified)
inactive: [1] 4.75% | [2] 18.9% | [3] 4.55% | [4] -8.6% | [5] 2.75% | [6] 2.95%

O=[N+]([O-])c1ccccc1S(=O)(=O)N1CCCc2cc(Cl)ccc21
inactive: [1] -3% | [2] 4.15% | [3] 9.45% | [4] -12% | [5] 20.6% | [6] 13.4%

Cc1nc2ccccc2nc1CC(O)(c1ccccc1)c1cccc2ccccc12 (stereo unspecified)
inactive: [1] 55.8% | [2] 18.9% | [3] 37.4% | [4] 26.9% | [5] 13.2% | [6] 38.4%

OCCN(Cc1ccccc1)C(c1ccccc1)c1ccccc1
active: [1] 98.8% | [2] 98.9% | [3] 98.8% | [4] 98.4% | [5] 98.5% | [6] 98.9%

Cc1ccc(C)c(C(=O)c2ccccc2)c1C(=O)O
inactive: [1] -24.6% | [2] 7.8% | [3] 12.8% | [4] -29.9% | [5] 7.7% | [6] -4.15%

COC(=O)NN(C(=O)OC)C12CCCCC1N(C(=O)OC)N(C(=O)OC)c1c2ccc2cc(OC)ccc12 (stereo unspecified)
inactive: [1] 24.4% | [2] -0.7% | [3] 7.65% | [4] -14.1% | [5] 4.2% | [6] 10.9%

C/C(=N\S(=O)(=O)c1ccc([N+](=O)[O-])cc1)OCC(C)C
inactive: [1] 11.2% | [2] -8.4% | [3] 14.7% | [4] -47.9% | [5] 10.7% | [6] 2.25%

O=C(COc1ccc(Cl)cc1Cl)Nc1ccc2ccccc2c1
inactive: [1] 49.4% | [2] 46% | [3] 59.4% | [4] 18.9% | [5] 54.5% | [6] 36.7%

Cc1cc(O)c(C)c(C)c1C
inactive: [1] -1.05% | [2] -6.55% | [3] 4.5% | [4] 2.1% | [5] -9.85% | [6] 12.1%

CC1CC(=O)C2CC(Cl)CCC2(C)C1C (stereo unspecified)
inactive: [1] -18.1% | [2] -22.6% | [3] -4.6% | [4] -45.4% | [5] -27.4% | [6] -6.05%

CCNc1nc2ccccc2nc1NCC
inactive: [1] -18.1% | [2] -5.6% | [3] 1.45% | [4] 16.1% | [5] -13.3% | [6] 3.15%

CSC(SC)C(OC(C)=O)C(OC(C)=O)C(OC(C)=O)C(COC(C)=O)OC(C)=O (stereo unspecified)
inactive: [1] -11.7% | [2] 11.4% | [3] 3.15% | [4] -30.9% | [5] 2.3% | [6] 3.85%

CC(C)c1cc(C(F)(F)F)nc(NNc2nc(C(C)C)cc(C(F)(F)F)n2)n1
inactive: [1] -19.6% | [2] -25.1% | [3] -16.5% | [4] -13.2% | [5] -15.4% | [6] -34.1%

Cc1ncc2c(=O)c3c(oc2n1)c1ccccc1n3Cc1ccccc1
inactive: [1] 8.75% | [2] 9.15% | [3] 15.2% | [4] 3.1% | [5] 11.7% | [6] -4.1%

CCOC(=O)c1ccc(N=Nc2ccc(N(CCC#N)CCC#N)cc2C)cc1
inactive: [1] -47.5% | [2] -50.6% | [3] -27.4% | [4] -4.4% | [5] -36.8% | [6] -24.5%

CN1C/C(=C/c2ccc(N(C)C)cc2)C(=O)/C(=C/c2ccc(N(C)C)cc2)C1
inactive: [1] -2.45% | [2] -6.9% | [3] -16.9% | [4] -5.3% | [5] -3.7% | [6] -18.9%

CC1COC(c2ccc(Cl)cc2)O1 (stereo unspecified)
inactive: [1] 12.2% | [2] 18.1% | [3] 22% | [4] 20.4% | [5] -1.25% | [6] 12.7%

COc1cc(CN=c2nc(N(C)C)ss2)cc(OC)c1OC
inactive: [1] -27.8% | [2] -11.2% | [3] 9.15% | [4] -3.35% | [5] -11.6% | [6] -4.35%

COc1ccc(-c2c(C#N)c(O)n(NS(=O)(=O)c3ccc(C)cc3)c(=O)c2C#N)cc1
inactive: [1] 12.1% | [2] 37% | [3] 33% | [4] 20.8% | [5] 28.5% | [6] 37.5%
